Test results: PubChem BioAssay (NCATS)
Where “and” joins values, the source holds several entries; their conditions need not be identical. Equal entries are not always repeated. Results filed as inconclusive are left out. Calls of active or inactive are those of the source. Calls come from the whole dose curve; as a rule, active = well fitted curve in the direction sought with a large enough effect; inconclusive = small, poorly fitted or top-dose-only effect, or another doubt; inactive = no such curve, though single readings can be large; an effect the other way counts as inactive or inconclusive.

Legend:
[1] = biological target: Cellular tumor antigen p53 (Homo sapiens) (UniProt P04637); assay: Primary qHTS for small molecule compounds that upregulate eGFP-tagged delta133p53alpha (in N-terminal) cells. (AID 2060322); settings: NCI-H358 eGFP-delta133p53alpha fluorescence, 24 h; activation: stronger effect = higher value; note: nearly all actives have a fitted effect of over 75% in size; note: potency is the fitted concentration of half-maximal effect;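 for activation: series mostly up to about 56 µM; 0% = DMSO vehicle and 100% = reference activator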
Chain of Cellular tumor antigen p53 (Homo sapiens) (P04637 whole entry, looked up): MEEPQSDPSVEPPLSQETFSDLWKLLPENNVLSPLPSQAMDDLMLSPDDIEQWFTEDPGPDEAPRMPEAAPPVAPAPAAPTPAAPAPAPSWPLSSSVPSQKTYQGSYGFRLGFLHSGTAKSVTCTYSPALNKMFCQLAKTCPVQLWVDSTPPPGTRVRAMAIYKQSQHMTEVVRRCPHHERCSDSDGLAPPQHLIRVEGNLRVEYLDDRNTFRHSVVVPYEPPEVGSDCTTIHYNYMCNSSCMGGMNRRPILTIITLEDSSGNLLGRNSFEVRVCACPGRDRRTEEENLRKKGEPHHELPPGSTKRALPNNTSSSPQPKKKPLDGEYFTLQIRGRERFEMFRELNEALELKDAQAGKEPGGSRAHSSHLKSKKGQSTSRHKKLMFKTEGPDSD
Procedure, shortened: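 NCI-H358 cells pre-induced 24 h with 10 ng/ml doxycycline to express N-terminal eGFP-delta133p53alpha, then dosed 24 h at 37C without doxycycline; fixed, Hoechst-stained, GFP intensity by laser scanning cytometry, normalized to DMSO (0%) and 57.5 uM 5-azacytidine (100%).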

[2] = biological target: Aldehyde dehydrogenase, mitochondrial (Homo sapiens) (UniProt P05091); assay: qHTS for Inhibitors of the Aldehyde Dehydrogenase Family (ALDH2) Primary screen (AID 2061308);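 note: plate controls were vehicle for no effect and reference inhibitor for full effect; nearly all actives have a fitted effect of over 55% in size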
[3] = biological target: Retinaldehyde dehydrogenase 3 (Homo sapiens) (UniProt P47895); assay: qHTS for Inhibitors of the Aldehyde Dehydrogenase Family (ALDH1A3) Validation screen (AID 2061312); note: % is set by controls: 0 for no effect and ±100 for the full control effect; nearly all actives have a fitted effect of over 45% in size
[4] = biological target: Retinaldehyde dehydrogenase 3 (Homo sapiens) (UniProt P47895); assay: qHTS for Inhibitors of the Aldehyde Dehydrogenase Family (ALDH1A3) Primary screen (AID 2061315);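 note: plate controls were DMSO vehicle for no effect and reference inhibitor for full effect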
[5] = BET inhibitor-based combinations targeting novel dependencies in MECOM-rearranged (r) AML: SET-2 cell line (AID 2202231); settings: SET-2 AML cells viability, CellTiter-Glo luminescence, 48 h; viability: stronger effect = lower value, concentration not given here; note: nearly all actives have a fitted effect of over 35% in size; note: potency is the fitted concentration of half-maximal effect;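 for viability: plate controls were DMSO treated cells for no effect and wells without cells for full effect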
Procedure, shortened: (§1)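 Luminescent ATP readout (CellTiter-Glo) after 48 hr drug exposure gives viability. Curves span 11 concentrations and are normalized to DMSO and empty wells. Activity is reported as area under the curve and its Z-transform within each cell line.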

[6] = BET inhibitor-based combinations targeting novel dependencies in MECOM-rearranged (r) AML: HNT-34 cell line (AID 2202234); note: nearly all actives have a fitted effect of over 35% in size; note: potency is the fitted concentration of half-maximal effect
Procedure, shortened: (§2)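 Luminescent ATP readout (CellTiter-Glo, 15 min at room temperature) after 48 hr drug exposure gave viability. Dose-response curves, normalized to DMSO and empty-well controls, were summarized as area under the curve and its mean-centred Z-score.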

[7] = BET inhibitor-based combinations targeting novel dependencies in MECOM-rearranged (r) AML: UCSD-AML1 cell line (AID 2202235); note: nearly all actives have a fitted effect of over 40% in size; note: potency is the fitted concentration of half-maximal effect
Procedure, shortened: as §2

[8] = BET inhibitor-based combinations targeting novel dependencies in MECOM-rearranged (r) AML: AML-191 cell line (AID 2202236; note: nearly all actives have a fitted effect of over 35% in size; note: potency is the fitted concentration of half-maximal effect)
Procedure, shortened: as §1

[9] = BET inhibitor-based combinations targeting novel dependencies in MECOM-rearranged (r) AML: AML-194 cell line (AID 2202237; note: nearly all actives have a fitted effect of over 40% in size; note: potency is the fitted concentration of half-maximal effect)
Procedure, shortened: as §1

[10] = BET inhibitor-based combinations targeting novel dependencies in MECOM-rearranged (r) AML: OCI-AML3 cell line (AID 2202232); settings: Potency: OCI-AML3 viability; note: nearly all actives have a fitted effect of over 35% in size; note: potency is the fitted concentration of half-maximal effect
Procedure, shortened: as §1

[11] = BET inhibitor-based combinations targeting novel dependencies in MECOM-rearranged (r) AML: MV-4-11 cell line (AID 2202233); note: nearly all actives have a fitted effect of over 45% in size; note: potency is the fitted concentration of half-maximal effect
Procedure, shortened: as §2

OC1(c2ccc(Cl)cc2)c2ccccc2C2=NCCN21 (stereo not drawn)
inactive: activation [1] 6.21% | Potency [2] | Potency [3] | Potency [4]

Cc1cn(C[C@H](N)C(=O)O)c(=O)n(Cc2cc(-c3ccccc3)sc2C(=O)O)c1=O
inactive: activation [1] 8.11% | Potency [2] | Potency [3] | Potency [4]

CN(Cc1cccc(-c2ccncc2)c1)C(=O)Oc1ccc(-c2ccc(C(N)=O)cc2)cc1
inactive: activation [1] -8.11% | Potency [2] | Potency [3] | Potency [4]

O=C(O)C(=O)c1cn(Cc2ccccc2)c2ccc(-c3ccc(OC(F)(F)F)cc3)cc12
inactive: activation [1] -6.9% and -6.21% | Potency [2] | Potency [3] | Potency [4] | viability [5] 98.6% | Potency [6]

COC1=CC(=O)O[C@@H](/C=C/c2ccccc2)C1
inactive: activation [1] -10.7% | Potency [2] | Potency [4]

CC1CCCC(=O)CCC/C=C/c2cc(O)cc(O)c2C(=O)O1 (stereo not drawn)
inactive: activation [1] 7.14% | Potency [2] | Potency [4]

C/C=C(\C)C(=O)OC1C(C)OC(OC2C(C)OC(OC3CCC4(C)C(=CCC5C4CCC4(C)C(C(C)OC6OC(COC7OC(CO)C(O)C(O)C7O)C(O)C(O)C6O)CCC54O)C3)CC2OC)C(O)C1OC (stereo not drawn)
inactive: activation [1] 0.763% | Potency [2] | Potency [4]

CCNC(=O)CC1N=C(c2ccc(Cl)cc2)c2cc(OC)ccc2-n2c(C)nnc21 (stereo not drawn)
active: Potency [7] 9340 nM | Potency [8] 13200 nM
inactive: activation [1] -24.1% and -15% and -22.4% | Potency [2] | Potency [3] | Potency [4] | Potency [9]

OCc1nnc2n1-c1ccc(Cl)cc1C(c1ccccc1Cl)=NC2
inactive: activation [1] -3.67% | Potency [2] | Potency [4]

CCCCCn1cc(C(=O)C2C(C)(C)C2(C)C)c2ccccc21
inactive: activation [1] -0.955% | Potency [2] | Potency [4]

CCN(CC)C(=O)c1ccc(C2=CC3(CCNCC3)Oc3cccc(O)c32)cc1
inactive: activation [1] -5.25% | Potency [2] | Potency [3] | Potency [4] | viability [5] 99.6% | Potency [10] | Potency [6] | Potency [8] | Potency [9]

C/C=C1/CN2CC[C@]34C(=Nc5ccc(OC)cc53)C2C[C@@H]1C4(CO)C(=O)OC (stereo partly drawn)
inactive: activation [1] -9.16% | Potency [2] | Potency [4]

C/C=C(\C)C(=O)OC1CC2C(CC=C3CC(OC4CC(OC)C(OC5CC(OC)C(OC6CC(OC)C(OC7CC(OC)C(O)C(C)O7)C(C)O6)C(C)O5)C(C)O4)CCC32C)C2(O)CCC(C(C)=O)C12C (stereo not drawn)
inactive: activation [1] -6.11% | Potency [2] | Potency [4]

CC12CCC3C(C1)c1c(cc(O)c(C(=O)c4ccccc4)c1OC3(C)C)O2 (stereo not drawn)
inactive: activation [1] -17.6% | Potency [2] | Potency [4]

O=C1C=CC[C@@H]2[C@H]3CCCN4CCC[C@@H](CN12)[C@@H]34
inactive: activation [1] -8.56% and -6.68% | Potency [2] | Potency [3] | Potency [4] | Potency [10] | Potency [6] | Potency [8] | Potency [9]

CN1C(=O)N(c2ccc(C#N)c(C(F)(F)F)c2)C(=O)[C@]1(CO)c1ccccc1
inactive: activation [1] 17% | Potency [2] | Potency [4]

C=C[C@H]1CN2CCC1C[C@H]2[C@H](O)c1ccnc2ccccc12 (stereo partly drawn)
inactive: activation [1] -2.33% | Potency [2] | Potency [4]

CCCCCn1cc(C(=O)Oc2cccc3cccnc23)c2ccccc21
inactive: activation [1] -4.77% | Potency [2] | Potency [3] | Potency [4]

CC(=O)Nc1ccc(OC[C@](C)(O)C(=O)Nc2ccc([N+](=O)[O-])c(C(F)(F)F)c2)cc1
inactive: activation [1] 44.3% and 23.4% | Potency [2] | Potency [3] | Potency [4] | viability [5] 114% | Potency [11] | Potency [7] | Potency [8] | Potency [9]

O=c1[nH]c2ccc(Cl)cc2c(N[C@@H]2CN3CCC2CC3)c1-c1nc2ccccc2[nH]1
active: Potency [1] 17.2 µM and 2.69 µM | Potency [5] 332 nM | Potency [10] 417 nM | Potency [11] 74.2 nM | Potency [7] 417 nM | Potency [8] 417 nM
inactive: Potency [2] | Potency [3] | Potency [4]

C[C@@]1(CO)[C@H](O)CC[C@@]2(C)[C@H]1CC[C@H]1C[C@@H]3C[C@@]12CC[C@]3(O)CO
inactive: activation [1] -3.82% | Potency [2] | Potency [4]

CCc1c(C(=O)C(N)=O)c2c(OCC(=O)O)cccc2n1Cc1ccccc1
inactive: activation [1] -24.6% and -2.39% | Potency [2] | Potency [3] | Potency [4] | viability [5] 113% | Potency [10] | Potency [11] | Potency [6] | Potency [7] | Potency [8]

CN[C@H]1[C@H](O)[C@H](O[C@@H]2[C@@H](O)[C@H](O[C@H]3O[C@H]([C@H](C)O)[C@@H](O)[C@H](O)[C@H]3N)[C@@H](N)C[C@H]2N)OC[C@@]1(C)O
inactive: activation [1] -4.3% | Potency [2] | Potency [3] | Potency [4]

CN(C)c1cc2c(cc1Sc1nc3c(N)nccc3n1CCNCC(C)(C)C)OCO2
inactive: activation [1] 5.25% | Potency [2] | Potency [3] | Potency [4]
active: Potency [5] 1320 nM | Potency [10] 1180 nM | Potency [7] 1320 nM

COc1cc(C(=O)O[C@H]2[C@@H]3C=CO[C@@H](O[C@@H]4O[C@H](CO)[C@@H](O)[C@H](O)[C@H]4O)[C@@H]3[C@@]3(CO)O[C@@H]23)ccc1O
inactive: activation [1] -3.82% | Potency [2] | Potency [4]

Cc1sc2c(c1C)C(c1ccc(Cl)cc1)=N[C@@H](CC(N)=O)c1nnc(C)n1-2
inactive: activation [1] 10% | Potency [2] | Potency [3] | Potency [4]
active: Potency [5] 372 nM | Potency [10] 105 nM | Potency [11] 83.3 nM | Potency [8] 209 nM

Cc1c(C(=O)Nc2cccc(C(F)(F)F)c2)cc(-c2ccccc2)n1CCCN1CCOCC1
inactive: activation [1] -17.9% and -8.11% | Potency [2] | Potency [3] | Potency [4]
active: Potency [11] 20900 nM

CN1C2CCC1CC(OC(=O)N1Cc3ccccc3NC1=O)C2 (stereo not drawn)
inactive: activation [1] 1.43% | Potency [2] | Potency [3] | Potency [4]

O=C(Oc1ccc([N+](=O)[O-])cc1)N1CCN(Cc2cccc(Oc3ccccc3)c2)CC1
inactive: activation [1] 1.36% and 1.43% | Potency [2] | Potency [3] | Potency [4] | viability [5] 110% | Potency [10]

CCN1C[C@]2(OC(=O)c3ccccc3NC(C)=O)CC[C@H](OC)[C@@]34[C@@H]2C[C@@H]([C@@H]13)[C@@]1(O)C[C@H](OC)[C@H]2C[C@@H]4[C@]1(O)[C@H]2OC
inactive: activation [1] -6.68% | Potency [2] | Potency [3] | Potency [4]

Cc1ccccc1-n1c(Cn2ncc3c(N)ncnc32)nc2cccc(C)c2c1=O
active: Potency [11] 8330 nM
inactive: activation [1] 66.5% and 6.21% | Potency [2] | Potency [3] | Potency [4] | Potency [10] | Potency [6] | Potency [7] | Potency [8] | Potency [9]

CCc1nn(C)c(C(=O)NCc2ccc(Oc3ccc(C)cc3)cc2)c1Cl
inactive: activation [1] 1.43% | Potency [2] | Potency [3] | Potency [4]

COC(=O)C1=COC(C)C2CN3CCC4(C(=O)Nc5ccccc54)C3CC12 (stereo not drawn)
inactive: activation [1] 11.5% | Potency [2] | Potency [4]

C[C@@H]1CN(Cc2ccc(F)cc2)CCN1C(=O)COc1ccc(Cl)cc1NC(N)=O
inactive: activation [1] 1.91% | Potency [2] | Potency [3] | Potency [4] | Potency [7]
active: Potency [8] 7420 nM | Potency [9] 18600 nM

CCOC(=O)NC(C)(C)Cc1ccc(Cl)cc1
inactive: activation [1] -6.33% | Potency [2] | Potency [4]

CCc1c(C(=O)C(N)=O)c2c(OCC(=O)OC)cccc2n1Cc1ccccc1
inactive: activation [1] -15.3% | Potency [2] | Potency [3] | Potency [4]

CCC(C)(O)C1(C(=O)O)COC(=O)C1 (stereo not drawn)
inactive: activation [1] 6.25% | Potency [2] | Potency [4]

CC1=C2C[C@H]3[C@@H](CC=C4C[C@@H](O)CC[C@@]43C)[C@@H]2CC[C@]12O[C@@H]1C[C@H](C)CN[C@H]1[C@H]2C
inactive: activation [1] 2.39% | Potency [2] | Potency [3] | Potency [4] | Potency [10] | Potency [11] | Potency [6] | Potency [7] | Potency [8]

CCOc1ccccc1-n1c(C(C)N2CCN(C(=O)COc3ccc(Cl)cc3)CC2)nc2ccccc2c1=O (stereo not drawn)
inactive: activation [1] 0.955% | Potency [2] | Potency [3] | Potency [4]
active: Potency [5] 1320 nM | Potency [11] 3320 nM | Potency [6] 3320 nM | Potency [8] 2630 nM | Potency [9] 4680 nM

CN1[C@@H]2CC[C@H]1CC(OC(=O)C1C=Nc3ccccc31)C2 (stereo partly drawn)
inactive: activation [1] -7.64% | Potency [2] | Potency [3] | Potency [4]

CC1=CC2/C=C(\C)CCCC(O)/C=C/C(=O)OC23C(=O)NC(CC(C)C)C3C1C (stereo not drawn)
inactive: activation [1] 1.79% | Potency [2] | Potency [4]

COC(=O)CC1CC2(C(=O)c3c(O)cccc3C2(O)C(=O)OC)C(C)O1 (stereo not drawn)
inactive: activation [1] 8.4% | Potency [2] | Potency [4]

CC(=O)OC[C@]12C[C@H](OC(=O)CC(C)C)C(C)=C[C@H]1O[C@@H]1[C@H](O)C[C@@]2(C)[C@]12CO2
inactive: Potency [2] | Potency [4]
active: Potency [1] 3.7 µM

CC1=CC2/C=C(\C)CCC(O)C(O)C(O)CC(=O)C23C(=O)NC(CC(C)C)C3C1C (stereo not drawn)
inactive: activation [1] -32.8% | Potency [2] | Potency [4]

COC1CCCC(C)OC(=O)Cc2cc(O)cc(O)c2C(=O)C1 (stereo not drawn)
active: Potency [1] 16.6 µM
inactive: Potency [2] | Potency [4]

CC1=CC(=O)[C@@H](O)[C@]2(C)C3[C@@H](O)[C@@H]4OC(=O)[C@@H]([C@H]4C)[C@]3(C)C(=O)C[C@@H]12 (stereo partly drawn)
active: Potency [1] 16.6 µM
inactive: Potency [2] | Potency [4]

CCOP(=O)(OCC)Oc1ccc2c(C)cc(=O)oc2c1
inactive: activation [1] 6.33% | Potency [2] | Potency [4]

C[C@]12CC[C@H](O)C[C@@H]1CC[C@@H]1[C@@H]2CC[C@]2(C)C(=O)CC[C@@H]12
inactive: activation [1] 6.33% | Potency [2] | Potency [4]
